Reference: the supplement of paper PMC10981050
Several values for one entry are separate records, joined by “and”; a condition that tells them apart may be missing. Equal values may be shown once. Where a name gives a salt, the structure may show the parent alone.

What was measured:
Test in all cases: cell viability relative to vehicle control; higher = less cytotoxic
Conditions in all cases: 10 µM
K562 = test system: K562
Summary of the method: (§1)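 CRISPR-edited SRSF2 P95 mutant and isogenic wild-type clones of four leukaemia lines were screened against Selleck bioactive, kinase and epigenetic probe libraries, with identity-inconsistent compounds removed. Compounds were acoustically dispensed into 384-well plates at a single 10 µM dose, with 2000 cells in 50 µL medium per well. After 48 h, supernatant was removed and CellTiter-Glo luminescence was read. Viability was expressed as percent of the on-plate DMSO vehicle control, analysed in Genedata Screener.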

MARIMO = test system: MARIMO
Summary of the method: as §1

MOLM14 = test system: MOLM14
Summary of the method: as §1

OCI-AML2 = test system: OCI-AML2
Summary of the method: as §1

Structure (SMILES)	cell viability (K562; SRSF2 genotype: SRSF2 P95H/wt)	cell viability (K562; SRSF2 genotype: SRSF2 wt/wt)	cell viability (MARIMO; SRSF2 genotype: SRSF2 P95H/wt)	cell viability (MARIMO; SRSF2 genotype: SRSF2 wt/wt)	cell viability (MOLM14; SRSF2 genotype: SRSF2 P95H/wt)	cell viability (MOLM14; SRSF2 genotype: SRSF2 wt/wt)	cell viability (OCI-AML2; SRSF2 genotype: P95H/wt)	cell viability (OCI-AML2; SRSF2 genotype: wt/wt)
CC1=C(C(=O)OC2CCCCC2)C(c2ccc([N+](=O)[O-])cc2)C2=C(CC(C)(C)CC2=O)N1 (stereo not given)	30.9% and 13.9%	47.4%	84.3%	66%	10.5%	13.7%	52.6%	43.5%
CN1CC(O)c2cc(N=NC(N)=O)c(O)cc21 (stereo not given) [Carbazochrome]	98.5% and 95.6%	89.4%	99.4%	94.8%	95.7%	101%	98.8%	95.4%
COc1cc(C=O)ccc1OC(C)=O [Acetylvanillin]	99.2% and 99.9%	99.7%	104%	103%	104%	101%	98.4%	104%
C[C@H](N[C@@H](CCc1ccccc1)C(=O)O)C(=O)N1CCC[C@H]1C(=O)O [Enalaprilat dihydrate]	103% and 100%	100%	98.7%	109%	102%	103%	99.4%	108%
COc1cc(C)c2c(=O)c(-c3ccccc3)coc2c1 [5-Methyl-7-methoxyisoflavone]	101% and 95.6%	92.2%	85.2%	90.2%	97.1%	92.6%	93.4%	88.4%
CN(CCNCc1cn(Cc2ccc(Cl)cc2)nn1)CCNc1ccnc2cc(Cl)ccc12	2.31% and 5.3%	6.48%	28.8%	34.4%	2.79%	0.55%	0.39%	0.68%
CN1CCC(=C2c3ccccc3CCn3c(C=O)cnc32)CC1 [Alcaftadine]	102% and 104%	100%	100%	94.7%	99.7%	99.4%	109%	97.4%
CNC1CCC(N(Cc2cccc(-c3ccncc3)c2)C(=O)c2sc3ccccc3c2Cl)CC1 (stereo not given) [Smoothened Agonist (SAG) HCl]	18.8% and 30.6%	29.8%	53.8%	51.4%	36.6%	48.6%	3.18%	26.1%
O=C(C=Cc1ccccc1)NC(NC(=S)Nc1ccc(Cl)cc1)C(Cl)(Cl)Cl (stereo not given)	81.5% and 86.5%	86.9%	102%	104%	90.4%	96%	99.1%	100%
C=CC(C)(O)CCC=C(C)C (stereo not given) [Linalool]	100% and 105%	107%	101%	105%	103%	104%	109%	97.4%
CC(C)(OCc1nn(Cc2ccccc2)c2ccccc12)C(=O)O [Bindarit]	102% and 106%	112%	108%	103%	101%	106%	118%	107%
Nc1cccc2c1CN(C1CCC(=O)NC1=O)C2=O (stereo not given) [Lenalidomide (CC-5013)]	98.2% and 96.6%	94.8%	97.1%	101%	91.3%	93.5%	118%	113%
O=C(O)C(O)Cc1ccc(O)c(O)c1 (stereo not given) [Sodium Danshensu]	98.7% and 92.4%	95.5%	95.5%	107%	96.4%	98.8%	93.7%	104%
Cc1cc(=O)[nH]c(=S)[nH]1 [Methylthiouracil]	99.3% and 106%	90.5%	96.7%	107%	99.9%	103%	95.5%	104%
C[C@@H](c1nc(-c2ccc(C#N)cc2)cs1)[C@](O)(Cn1cncn1)c1cc(F)ccc1F [Isavuconazole]	45.7% and 47.6%	48.5%	39.3%	33%	44.8%	26%	38.7%	28%
COc1ccc2c(c1)c(CC(=O)OCC(=O)O)c(C)n2C(=O)c1ccc(Cl)cc1 [Acemetacin (Emflex)]	101% and 98.4%	93.5%	97.8%	94.9%	95.4%	98.6%	108%	104%
CC(C)(C#N)c1ccc(N2C(=O)OCc3cnc4ccc(-c5cnc6ccccc6c5)cc4c32)cc1	78.7% and 82.1%	85.8%	83%	92.5%	66%	80.2%	74.5%	75.7%
CCCCCCCCCC=O [Decyl aldehyde]	98.7% and 94.8%	106%	99.1%	101%	102%	105%	100%	111%

Structure (SMILES)	cell viability (K562; SRSF2 genotype: SRSF2 P95H/wt)	cell viability (K562; SRSF2 genotype: SRSF2 wt/wt)	cell viability (MARIMO; SRSF2 genotype: SRSF2 P95H/wt)	cell viability (MARIMO; SRSF2 genotype: SRSF2 wt/wt)	cell viability (MOLM14; SRSF2 genotype: SRSF2 P95H/wt)	cell viability (MOLM14; SRSF2 genotype: SRSF2 wt/wt)	cell viability (OCI-AML2; SRSF2 genotype: P95H/wt)	cell viability (OCI-AML2; SRSF2 genotype: wt/wt)
CCCCC1C(=O)N(c2ccccc2)N(c2ccccc2)C1=O [Phenylbutazone (Butazolidin, Butatron)]	98.1% and 102%	94.9%	97.2%	102%	98%	99.9%	106%	107%
CC=Cc1cc(OC)c2c(c1)C(C)C(c1ccc(O)c(OC)c1)O2 (stereo not given) [Dehydrodiisoeugenol]	90.2% and 91.2%	90.4%	89.4%	95.5%	83.3%	97.8%	75.8%	78.8%
CCOc1cc2ncc(C#N)c(Nc3ccc(OCc4ccccn4)c(Cl)c3)c2cc1NC(=O)/C=C/CN(C)C [Neratinib (HKI-272)]	68.5% and 66.3%	62.6%	42.1%	41.8%	54.1%	53.4%	13.3%	36.9%
N/C(=N\N=C\c1ccc(Cl)cc1)N/N=C/c1ccc(Cl)cc1 [Robenidine Hydrochoride]	70.9% and 65.6%	67.4%	65.7%	67.8%	59.2%	65.9%	60.2%	73.3%
COc1ccc(CC(=O)O)cc1OC [Homoveratrumic acid]	92% and 79.3%	85.9%	89.2%	98.9%	89.3%	92.8%	88.2%	99%
COc1ccc(-c2oc3c(CC=C(C)C)c(O)cc(O)c3c(=O)c2O[C@@H]2O[C@@H](C)[C@H](O)[C@@H](O)[C@H]2O)cc1 [Baohuoside I]	101% and 98.2%	90.4%	94.6%	107%	87.8%	88.5%	101%	107%
O=C(c1ccc(/C=C/c2n[nH]c3ccccc23)cc1)N1CCNCC1	42.2% and 62.9%	27.7%	38.9%	36.2%	2.78%	7.69%	7.33%	14.9%
c1ccc2c(CC3=NCCN3)cccc2c1 [Naphazoline hydrochloride (Naphcon)]	102% and 99.6%	94.5%	106%	107%	97.1%	103%	97.8%	106%
CC(C)CCCC(C)C1CCC2C3CCC4CC(O)CCC4(C)C3CCC12C (stereo not given) [Dihydrocholesterol]	93% and 100%	92.6%	95.2%	97.3%	90.2%	97.6%	98.3%	97.6%
COc1cc2c(cc1OC)[C@H]1[C@@H](C)c3ccc(OC)c(OC)c3CN1CC2 [Corydaline]	84.4% and 88.8%	86.6%	83.2%	82%	89.4%	90.9%	73.8%	79.1%
N[C@@H](Cc1cc(I)c(Oc2cc(I)c(O)c(I)c2)c(I)c1)C(=O)O [Levothyroxine sodium]	89.6% and 92.8%	106%	102%	104%	92.9%	101%	100%	94.3%
O=c1ncn2nc(Sc3ccc(F)cc3F)ccc2c1-c1c(Cl)cccc1Cl	84.8% and 86.8%	83.6%	77.9%	84%	82.1%	92.9%	64.1%	68.6%
N[C@H]1CC[C@H](N[C@@H]2C[C@H]2c2ccccc2)CC1	96% and 97.8%	93.3%	89.7%	88.5%	87.5%	86.2%	71.3%	84.6%
COc1cc(-c2cn(C)c(=O)c3cnccc23)cc(OC)c1CN(C)C	104% and 95.7%	105%	99.4%	87.2%	103%	95.9%	98.6%	113%
O=c1cc(N2CCOCC2)oc2c(-c3ccc4c(c3)OCCO4)csc12	39.4% and 50.7%	46.9%	36.4%	30.9%	15.7%	18.2%	3.38%	11.7%
Cc1cc(Nc2cc(N3CCN(C)CC3)nc(/C=C/c3ccccc3)n2)n[nH]1 [ENMD-2076 L-(+)-Tartaric acid]	22.5% and 29.7%	22.9%	34.8%	30.7%	2.93%	6.51%	7.71%	14.7%
CCCCOc1ccc(C(=O)CCN2CCCCC2)cc1 [Dyclonine hydrochloride]	80.7% and 80.8%	80.6%	77.8%	68.7%	49.2%	76.4%	64.5%	64.2%
